# Measurements reported in PubChem BioAssay (EPA / NIEHS).
# Where “and” joins values, the source holds several entries; their conditions need not be identical. Equal entries are not always repeated. Results filed as inconclusive are left out. Where a structure was tested more than once in an assay, its records may differ in their call. Calls of active or inactive are those of the source. The calls were made as follows, unless noted: active = hit-call score of the fitted dose curve at least 0.9, where 1 is the maximum; inactive = score below 0.9.
# What was measured:
# [1] = UKN2_HCS_IMR90_cell_viability: Viability Assessment in the University of Konstanz (UKN) Leist Lab Neural Crest Cell Migration Assay in human induced IMR90 Pluripotent Stem Cells (UKN2) (AID 2284233);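 also: viability of neural crest cells differentiated from IMR90 iPSC measured by calcein-AM fluorescence imaging; cells exposed to compound for 24 h after a 24 h migration phase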
# Outline: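 cMINC format, iPSC-derived neural crest (IMR90); 24 h migration (EGF/FGF, N2-S), then 24 h toxicant. Calcein-AM/H-33342 stain 30 min; fluorescence intensity by HCS; DMSO-normalised, bidirectional fitting.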
# [2] = CCTE_Mundy_HCI_Cortical_NOG_NeuronCount: CCTE's Neurite Outgrowth Assay in rat cortical cells for Neuron Count, Mundy Lab (AID 2284236; active = hit-call score of the fitted dose curve at least 0.9, where 1 is the maximum;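 also: neurons counted by imaging betaIII-tubulin and Hoechst stained cortical cells; cells exposed to compound for about 48 hours before fixation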)
# Outline: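 Read-out: neuron number by high-content imaging of betaIII-tubulin (Alexa Fluor-488) and Hoechst-labelled rat primary cortical cells.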
# [3] = CCTE_Mundy_HCI_Cortical_NOG_BPCount: CCTE's Neurite Outgrowth Assay in rat cortical cells for Branch Point Count, Mundy Lab (AID 2284237);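 as to AC50: branch points counted about two days after chemical exposure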
# Outline: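 Measured 50.33 h after dosing, this morphology endpoint uses rat primary cortical cultures labelled for betaIII-tubulin. Branch points are quantified by high-content imaging, with DMSO as negative control and baseline.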
# [4] = CCTE_Mundy_HCI_hNP1_Casp3_7: CCTE's Caspase-Glo 3/7 Assay in human neuroprogenitor cells for Apoptosis, Mundy Lab (AID 2284240)
# Outline: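 Neuroepithelial-lineage stem cells from WA09 embryonic cells were treated with chemicals after 40–44 h of culture. Twenty-four hours later, caspase-3/7 activation was detected luminescently after a 30 min room-temperature reagent step, with DMSO as baseline.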
# [5] = CCTE_Mundy_HCI_hNP1_CellTiter: CCTE's Cell Titer-Glo 2 Assay in human neuroprogenitor cells for Viability, Mundy Lab (AID 2284241; active = hit-call score of the fitted dose curve at least 0.9, where 1 is the maximum;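 as to AC50: a hit is a drop in ATP luminescence versus DMSO meaning reduced viability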)
# Outline: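 Measures ATP content in human neural progenitors derived from WA09 embryonic cells. Read-out at 26.5 hours after dosing, with DMSO serving as the negative control and baseline.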
# [6] = CCTE_Mundy_HCI_Cortical_Synap_Neur_Matur_NeuronCount: CCTE's Synaptogenesis and Neurite Maturation Assay in rat cortical cells for Neuron Count, Mundy Lab (AID 2284242; active = hit-call score of the fitted dose curve at least 0.9, where 1 is the maximum;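 as to AC50: hits reduce neuron count versus DMSO baseline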)
# Outline: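 Measured at DIV 12: fluorescently labelled neurons (Hoechst nuclei, MAP2) in rat primary cortical cultures, counted by high-content imaging. AraC suppressed glia from DIV 5; DMSO served as negative control.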
# [7] = UKN4_HCS_LUHMES_cell_viability: Viability Assessment in the University of Konstanz (UKN) Leist Lab Neurite Outgrowth Assay in human LUHMES cells (UKN4) (AID 2284232)
# Outline: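 Measured in replated, 2-day-differentiated LUHMES cells treated 24 h; stained 30 min with H-33342 and calcein-AM before high-content imaging.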
# [8] = TAMU_HCS_1.5hr_SingleDonor1434_Cytotoxicity: Cytotoxicity Assessment using High-content Screening (HCS) Fluorescent Imaging for the Texas A&M University (TAMU) 1.5-hr Human Induced Pluripotent Stem Cell (iPSC)-derived Cardiotoxicity Assay (AID 2284234; active = hit-call score of the fitted dose curve at least 0.9, where 1 is the maximum)
# Outline: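 Nuclear counts from Hoechst 33342 imaging define cytotoxicity here, with EC10 (10% cell-count loss relative to DMSO) as point of departure. iPSC cardiomyocytes received 0.2-100 uM test chemical in 0.5% DMSO for 1.5 h at 37 C.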
# [9] = TAMU_PeakParms_SingleDonor1434_QT: Texas A&M University (TAMU) 1.5-hr Human Induced Pluripotent Stem Cell (iPSC)-derived Cardiomyocytes Calcium (Ca+2) Flux Assay for Cardiotoxicity: QT (decay-rise ratio) (AID 2284235; active = hit-call score of the fitted dose curve at least 0.9, where 1 is the maximum)
# Outline: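 Decay/rise ratio of calcium-flux fluorescence scored after 90 min exposure (37C) of donor 1434 iPSC cardiomyocytes to 0.2–100 uM (0.5% DMSO). Beat-cessation and severe-notch points removed; POD is EC05, a 5% rise over DMSO.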
# [10] = read-out: Vascular cell adhesion molecule 1 (VCAM1), VCAM1 (gene 7412); assay: BSK_MyoF_VCAM1: BioMAP Diversity Plus: MyoF Assay for Vascular cell adhesion molecule 1 (VCAM1) Biomarker Activity (AID 2284231); settings: primary human lung fibroblasts
# Outline: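 Primary human lung fibroblasts (BioMAP MyoF system) dosed with chemical, VCAM-1 measured by ELISA 24 hours later. Fitted in the positive direction against DMSO; parallel SRB staining assessed cytotoxicity.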
# [11] = read-out: Collagen I, COL1A1 (gene 1277); assay: BSK_MyoF_CollagenI: BioMAP Diversity Plus: MyoF Assay for Collagen I Biomarker Activity (AID 2284238); settings: primary human lung fibroblasts
# Outline: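 Primary human lung fibroblasts (MyoF system) treated 24 h; Collagen I quantified by ELISA and fitted in positive direction against DMSO. Parallel SRB total-protein staining assessed overt cytotoxicity.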
# [12] = read-out: Collagen III, COL3A1 (gene 1281); assay: BSK_MyoF_CollagenIII: BioMAP Diversity Plus: MyoF Assay for Collagen III Biomarker Activity (AID 2284239); settings: primary human lung fibroblasts
# Outline: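 Primary human lung fibroblasts (BioMAP MyoF system) exposed 24 h. Collagen III measured by ELISA; positive-direction fit relative to DMSO.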
# [13] = read-out: Interleukin 17F (IL17F), IL17F (gene 112744); assay: BSK_BT_xIL17F: BioMAP Diversity Plus: BT Assay for Interleukin 17F (IL17F) Biomarker Activity (AID 2284243); settings: primary human B cells with PBMC
# Outline: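 Human PBMC co-cultured with B cells, compound exposure 24 h; secreted IL-17F quantified by Luminex xMAP, referenced to DMSO control. PBMC viability measured in parallel by Alamar Blue reduction.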
# [14] = read-out: Actin alpha 1 (ACTA1), ACTA1 (gene 58); assay: BSK_MyoF_ACTA1: BioMAP Diversity Plus: MyoF Assay for Actin alpha 1 (ACTA1) Biomarker Activity (AID 2284244); settings: primary human lung fibroblasts
# Outline: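 MyoF fibroblast system (human lung); a-SMA quantified via ELISA at 24 h; DMSO-normalised, gain-of-signal endpoint.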
# [15] = read-out: Interleukin 2 (IL2), IL2 (gene 3558); assay: BSK_BT_xIL2: BioMAP Diversity Plus: BT Assay for Interleukin 2 (IL2) Biomarker Activity (AID 2284245); settings: primary human B cells with PBMC
# Outline: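 Co-cultures of primary human B cells and PBMC are treated with chemical and sampled at 24 h. IL-2 secretion is quantified by Luminex xMAP, with DMSO-treated wells as baseline.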
# [16] = read-out: Basic fibroblast growth factor (bFGF), FGF2 (gene 2247); assay: BSK_MyoF_bFGF: BioMAP Diversity Plus: MyoF Assay for Basic fibroblast growth factor (bFGF) Biomarker Activity (AID 2284246); settings: primary human lung fibroblasts
# Outline: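 Fibroblasts from human lung, 24 h dosing. bFGF by ELISA; gain of signal over DMSO.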
# [17] = read-out: Collagen IV, COL4A1 (gene 1282); assay: BSK_MyoF_CollagenIV: BioMAP Diversity Plus: MyoF Assay for Collagen IV Biomarker Activity (AID 2284247); settings: primary human lung fibroblasts
# Outline: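 Lung fibroblasts (human primary) treated with chemicals were assayed after 24 h for Collagen IV using an ELISA, with DMSO serving as negative control and baseline for a positive-direction fit.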
# [18] = read-out: Plasminogen activator inhibitor-1 (PAI1), SERPINE1 (gene 5054); assay: BSK_MyoF_PAI1: BioMAP Diversity Plus: MyoF Assay for Plasminogen activator inhibitor-1 (PAI1) Biomarker Activity (AID 2284256); settings: primary human lung fibroblasts;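 also: PAI-1 read 24 h after compound addition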
# Outline: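 Primary human lung fibroblasts treated with chemical for 24 h; PAI-1 levels quantified by ELISA relative to DMSO. Cytotoxicity was assessed in parallel cultures by SRB total-protein staining (0.1% SRB after 10% TCA fixation, 560 nm).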
# [19] = read-out: Interleukin-8 (IL8), CXCL8 (gene 3576); assay: BSK_MyoF_IL8: BioMAP Diversity Plus: MyoF Assay for Interleukin-8 (IL8) Biomarker Activity (AID 2284261); settings: primary human lung fibroblasts
# Outline: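 Human lung fibroblast (MyoF system) cultures dosed for 24 h, then IL-8 measured by ELISA. Response taken relative to DMSO; parallel SRB total-protein staining for cytotoxicity.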
# Decorin, DCN (gene 1634) = assay: BSK_MyoF_Decorin: BioMAP Diversity Plus: MyoF Assay for Decorin Biomarker Activity (AID 2284265); settings: primary human lung fibroblasts
# Outline: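 Human lung fibroblast cultures were dosed for 24 h, and decorin was then measured by ELISA. Parallel cultures were stained with sulforhodamine B for total protein as a cytotoxicity check. Gain of signal was fitted relative to DMSO.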
smiles,measurement,setting,value
COC(=O)N(OC)c1ccccc1COc1ccn(-c2ccc(Cl)cc2)n1,AC50,[1],90.1 µM (active)
same,AC50,[2],0.143 µM (active)
same,AC50,[3],0.116 µM (active)
same,AC50,[4],33.5 µM (active)
same,AC50,[5],50 µM (active)
same,AC50,[6],0.0487 µM (active)
COP(=S)(OC)Oc1nc(Cl)c(Cl)cc1Cl,AC50,[2],15 µM (active)
same,AC50,[3],24.1 µM (active)
same,outcome,[4],inactive
same,outcome,[5],inactive
same,AC50,[6],25.7 µM (active)
COP(N)(=O)SC (stereo not given),outcome,[2],inactive
same,outcome,[3],inactive
same,outcome,[4],inactive
same,outcome,[5],inactive
same,outcome,[6],inactive
C=CCC1=C(C)C(OC(=O)C2C(C=C(C)C)C2(C)C)CC1=O (stereo not given),outcome,[7],inactive
same,outcome,[3],inactive
same,outcome,[4],inactive
same,outcome,[5],inactive
CCCCNC(=O)OCC#CI,AC50,[8],4.75 µM (active)
same,outcome,[9],inactive
CCCCNC(=O)n1c(NC(=O)OC)nc2ccccc21,outcome,[7],inactive
same,AC50,[1],15 µM (active)
same,AC50,[3],10.3 µM (active)
same,AC50,[4],7.6 µM (active)
same,AC50,[5],10 µM (active)
CN(C)C(=S)SSC(=S)N(C)C,AC50,[1],7.92 µM (active)
same,AC50,[2],0.0469 µM (active)
same,AC50,[3],0.055 µM (active)
same,AC50,[4],87.3 µM (active)
same,AC50,[5],9.92 µM (active)
same,AC50,[6],0.0653 µM (active)
CCCCOC(=O)c1ccccc1C(=O)OCCCC,outcome,[1],inactive
same,outcome,[2],inactive
same,outcome,[3],inactive
same,outcome,[4],inactive
same,AC50,[6],81.3 µM (active)
C=CCC1=C(C)[C@@H](OC(=O)[C@@H]2[C@@H](C=C(C)C)C2(C)C)CC1=O,outcome,[3],inactive
same,outcome,[4],inactive
same,AC50,[5],7.56 µM (active)
same,AC50,[6],26.6 µM (active)
CO/C=C(/C(=O)OC)c1ccccc1Oc1cc(Oc2ccccc2C#N)ncn1,outcome,[1],inactive
same,AC50,[2],4.67 µM (active)
same,AC50,[3],2.23 µM (active)
same,outcome,[4],inactive
same,AC50,[6],3.73 µM (active)
COc1cnc(OC)n2nc(NS(=O)(=O)c3c(OCC(F)F)cccc3C(F)(F)F)nc12,outcome,[10],inactive
same,outcome,[11],inactive
same,outcome,[12],inactive
same,outcome,[13],inactive
same,outcome,[14],inactive
same,outcome,[15],inactive
same,outcome,[16],inactive
same,AC50,[17],0.024 µM (active)
same,outcome,[18],inactive
same,outcome,[19],inactive
same,outcome,"Decorin, DCN (gene 1634)",inactive
CCOC(=O)CC(SP(=S)(OC)OC)C(=O)OCC (stereo not given),AC50,[2],23.9 µM (active)
same,AC50,[4],84.5 µM (active)
same,outcome,[4],inactive
same,AC50,[5],72.8 µM (active)
same,outcome,[5],inactive
same,AC50,[6],50 µM (active)
CCCCC(CC)COC(=O)c1ccccc1C(=O)OCC(CC)CCCC (stereo not given),outcome,[1],inactive
same,AC50,[4],16.6 µM (active) and 11.1 µM (active)
same,AC50,[5],9.22 µM (active)
same,AC50,[6],7.31 µM (active) and 5.3 µM (active)
CNC(=O)ON=CC(C)(C)SC,outcome,[9],inactive
same,outcome,[3],inactive
same,outcome,[4],inactive
same,outcome,[5],inactive
Cc1ccc(-c2c(Cl)nc(C#N)n2S(=O)(=O)N(C)C)cc1,AC50,[1],0.564 µM (active)
same,AC50,[2],50 µM (active)
same,AC50,[3],78 µM (active)
same,AC50,[4],89.9 µM (active)
same,AC50,[5],85.4 µM (active)
same,AC50,[6],50 µM (active)
CC(C)(C)c1ccc(CSc2cnn(C(C)(C)C)c(=O)c2Cl)cc1,outcome,[1],inactive
same,AC50,[2],0.0982 µM (active)
same,AC50,[3],0.00299 µM (active)
same,AC50,[4],9.49 µM (active)
same,AC50,[5],11.5 µM (active)
same,AC50,[6],0.000347 µM (active)
CCOc1cc(Oc2ccc(C(F)(F)F)cc2Cl)ccc1[N+](=O)[O-],outcome,[1],inactive
same,AC50,[4],52.1 µM (active)
same,AC50,[5],18.9 µM (active)
same,AC50,[6],15 µM (active)
N#Cc1nn(-c2c(Cl)cc(C(F)(F)F)cc2Cl)c(N)c1S(=O)C(F)(F)F (stereo not given),outcome,[7],inactive
same,AC50,[1],40 µM (active)
same,outcome,[2],inactive
same,outcome,[3],inactive
same,outcome,[4],inactive
same,outcome,[5],inactive
same,AC50,[6],15 µM (active)
C=CC1(C)OC(=O)N(c2cc(Cl)cc(Cl)c2)C1=O (stereo not given),outcome,[1],inactive
same,outcome,[2],inactive
same,outcome,[3],inactive
same,outcome,[4],inactive
same,outcome,[5],inactive
